According to PubChem BioAssay:
The source made the active and inactive calls.

Key:
[1] = tested on: PRMT1 (protein arginine N-methyltransferase 1); assay: PRMT1 binders on small-molecule microarrays, primary screen, biochemical, small-molecule microarray, 635 nm fluorescence (AID 1088); conditions: small-molecule microarray binding, higher = more signal;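 note: binding of Prmt1 protein to compounds spotted on small-molecule microarray slides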
[2] = yeast growth modulation, basal conditions, primary screen, YJM789 clinical isolate, OD600, 24 h (AID 1089);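 note: growth of clinical yeast isolate S. cerevisiae YJM 789 seeded 1000 cells per well; test concentration not given here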; conditions: S. cerevisiae YJM789 growth, higher = more signal, called active from +8 up or from −8 down
[3] = fission yeast growth modulation, primary screen, strain 972, OD600, 24 h, no modulator (AID 1090);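 note: basal condition with compound alone and no growth modifier present; test concentration not given here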; conditions: S. pombe 972 growth, higher = more signal, called active from +8 up or from −8 down
[4] = S. cerevisiae growth modulation with rapamycin, primary screen, strain BY4716, OD600, 96 h (AID 1091); conditions: higher = more signal, called active from +8 up or from −8 down; note: test concentration not given here
[5] = target: Torsin-1A-interacting protein 2 (Homo sapiens) (UniProt Q8NFQ8); assay: LULL1 binders on small-molecule microarray, primary screen, cell lysate, human LULL1 lysate, 635/667 nm fluorescence (AID 1092); conditions: hLULL1 lysate binding, 635 nm fluorescence, higher = more signal;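 note: probe is lysate of COS7 cells overexpressing human LULL1; score merges per-feature 667 nm fluorescence with signal-to-noise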
Sequence of Torsin-1A-interacting protein 2 (Homo sapiens) (Q8NFQ8 whole entry, looked up): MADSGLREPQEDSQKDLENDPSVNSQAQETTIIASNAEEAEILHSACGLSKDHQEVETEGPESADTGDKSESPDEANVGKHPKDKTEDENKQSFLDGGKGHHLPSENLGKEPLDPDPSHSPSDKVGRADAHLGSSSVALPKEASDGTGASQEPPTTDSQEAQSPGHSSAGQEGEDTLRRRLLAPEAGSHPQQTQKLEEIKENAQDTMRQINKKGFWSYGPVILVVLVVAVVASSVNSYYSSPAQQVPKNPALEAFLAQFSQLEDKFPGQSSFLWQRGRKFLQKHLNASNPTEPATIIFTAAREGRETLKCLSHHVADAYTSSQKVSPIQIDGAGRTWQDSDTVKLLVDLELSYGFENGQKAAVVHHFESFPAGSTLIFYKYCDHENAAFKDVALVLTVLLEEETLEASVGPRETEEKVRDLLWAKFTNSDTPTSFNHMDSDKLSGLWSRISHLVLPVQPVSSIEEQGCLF

[6] = E. coli growth modulation, two-sided OD650, primary screen, E. coli filamentation project, strain DRC41, 24 h (AID 1093); conditions: OD650, 24 h, higher = more signal, called active from +8 up or from −8 down;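 note: MC1000 strain lacking acrAB efflux and sulA so SOS filamentation is blocked; test concentration not given here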
[7] = small-molecule microarray binders of probe aLefty2, primary screen, biochemical, biotinylated probe, 635/667 nm fluorescence (AID 1094); conditions: higher = more signal;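 note: score merges spot fluorescence near 667 nm with spot signal-to-noise ratio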
[8] = tested on: Noggin (protein binding on small-molecule microarray); assay: Noggin binders on small-molecule microarray, primary screen, biochemical, 635/667 nm fluorescence (AID 1095); conditions: 635 nm fluorescence, higher = more signal;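 note: score merges 667 nm feature fluorescence with signal to noise over triplicate slides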
[9] = target: Neurogenic locus notch homolog protein 3 (Homo sapiens) (UniProt Q9UM47); assay: NOTCH3 binders on small-molecule microarray, primary screen, biochemical, 635/667 nm fluorescence (AID 1096); conditions: NOTCH3 binding, 635 nm fluorescence, higher = more signal
Sequence of Neurogenic locus notch homolog protein 3 (Homo sapiens) (Q9UM47 whole entry, looked up): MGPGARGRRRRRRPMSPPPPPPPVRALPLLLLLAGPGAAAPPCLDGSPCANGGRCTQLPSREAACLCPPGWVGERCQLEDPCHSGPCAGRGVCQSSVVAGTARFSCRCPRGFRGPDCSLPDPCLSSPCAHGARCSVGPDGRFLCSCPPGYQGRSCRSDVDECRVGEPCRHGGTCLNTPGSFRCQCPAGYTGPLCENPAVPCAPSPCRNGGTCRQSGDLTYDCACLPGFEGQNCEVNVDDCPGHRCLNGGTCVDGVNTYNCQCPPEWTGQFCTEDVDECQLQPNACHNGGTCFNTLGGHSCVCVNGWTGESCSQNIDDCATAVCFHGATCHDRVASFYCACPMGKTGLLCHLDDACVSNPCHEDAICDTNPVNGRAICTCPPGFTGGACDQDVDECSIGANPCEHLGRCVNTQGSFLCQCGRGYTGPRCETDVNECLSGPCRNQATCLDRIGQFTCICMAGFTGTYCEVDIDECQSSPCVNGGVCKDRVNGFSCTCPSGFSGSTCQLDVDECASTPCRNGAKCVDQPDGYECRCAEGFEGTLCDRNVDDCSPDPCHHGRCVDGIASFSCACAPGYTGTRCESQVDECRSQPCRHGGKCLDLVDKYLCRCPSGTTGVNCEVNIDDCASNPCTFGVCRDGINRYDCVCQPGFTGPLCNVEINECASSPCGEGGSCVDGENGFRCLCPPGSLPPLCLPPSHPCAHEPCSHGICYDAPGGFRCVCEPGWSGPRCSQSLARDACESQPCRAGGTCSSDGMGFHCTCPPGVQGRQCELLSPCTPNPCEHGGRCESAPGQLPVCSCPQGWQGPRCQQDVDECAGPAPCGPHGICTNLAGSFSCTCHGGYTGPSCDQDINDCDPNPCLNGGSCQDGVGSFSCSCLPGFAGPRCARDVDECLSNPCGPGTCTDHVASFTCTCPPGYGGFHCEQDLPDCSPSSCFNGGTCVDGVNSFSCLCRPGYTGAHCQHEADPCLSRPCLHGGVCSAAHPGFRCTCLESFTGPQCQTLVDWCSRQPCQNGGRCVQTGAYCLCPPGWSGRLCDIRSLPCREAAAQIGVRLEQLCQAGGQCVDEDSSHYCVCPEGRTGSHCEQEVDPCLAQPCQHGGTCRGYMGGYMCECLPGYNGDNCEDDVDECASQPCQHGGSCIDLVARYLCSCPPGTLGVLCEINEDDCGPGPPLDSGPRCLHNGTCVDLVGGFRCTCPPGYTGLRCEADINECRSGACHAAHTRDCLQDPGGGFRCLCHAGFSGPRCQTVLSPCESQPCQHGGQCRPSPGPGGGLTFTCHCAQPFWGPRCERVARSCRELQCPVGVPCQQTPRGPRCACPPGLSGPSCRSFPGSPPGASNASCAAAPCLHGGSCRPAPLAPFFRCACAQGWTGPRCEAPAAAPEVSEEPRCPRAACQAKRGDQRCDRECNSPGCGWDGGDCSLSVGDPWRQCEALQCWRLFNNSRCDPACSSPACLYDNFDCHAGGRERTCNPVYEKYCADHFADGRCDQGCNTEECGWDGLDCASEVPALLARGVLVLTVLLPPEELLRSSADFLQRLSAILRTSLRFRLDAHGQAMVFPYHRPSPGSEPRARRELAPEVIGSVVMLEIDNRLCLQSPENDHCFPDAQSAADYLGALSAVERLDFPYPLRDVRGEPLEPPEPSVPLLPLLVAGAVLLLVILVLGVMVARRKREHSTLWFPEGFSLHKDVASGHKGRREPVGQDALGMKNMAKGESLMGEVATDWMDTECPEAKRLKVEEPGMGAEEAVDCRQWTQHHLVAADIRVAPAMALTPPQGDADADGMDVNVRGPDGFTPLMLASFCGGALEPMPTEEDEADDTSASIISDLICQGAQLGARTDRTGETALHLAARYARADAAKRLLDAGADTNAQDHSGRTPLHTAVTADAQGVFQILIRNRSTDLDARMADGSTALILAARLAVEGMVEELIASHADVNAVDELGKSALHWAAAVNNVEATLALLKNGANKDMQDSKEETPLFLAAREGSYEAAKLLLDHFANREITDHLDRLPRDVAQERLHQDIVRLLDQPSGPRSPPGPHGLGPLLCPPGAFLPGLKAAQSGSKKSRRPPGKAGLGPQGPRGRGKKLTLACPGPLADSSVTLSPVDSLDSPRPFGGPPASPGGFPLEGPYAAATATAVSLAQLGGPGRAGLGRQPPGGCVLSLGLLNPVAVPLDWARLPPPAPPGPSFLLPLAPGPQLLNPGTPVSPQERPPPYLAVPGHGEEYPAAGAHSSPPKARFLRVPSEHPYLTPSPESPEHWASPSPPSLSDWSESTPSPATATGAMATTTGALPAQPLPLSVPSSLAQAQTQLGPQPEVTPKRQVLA

[10] = small-molecule microarray binders of probe aEGFR, primary screen, biochemical, biotinylated probe, 635/667 nm fluorescence (AID 1097); conditions: higher = more signal;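 note: probe is a biotinylated anti-EGFR antibody binding compounds printed on slides; score combines fluorescence near 667 nm and signal to noise of each spot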
[11] = tested on: Plasmodium falciparum Sir2 (PF13_0152, Sir2A); assay: pfSir2 binders on small-molecule microarrays, primary screen, biochemical, small-molecule microarray, 635 nm fluorescence (AID 1098); conditions: small-molecule microarray binding, fluorescence 635 nm; higher = more signal;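 note: score merges spot fluorescence intensity with its signal-to-noise ratio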
[12] = small-molecule microarray binders of probe aDKK1, primary screen, biochemical, biotinylated probe, 635/667 nm fluorescence (AID 1099); conditions: higher = more signal;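 note: score merges 667nm spot fluorescence with signal to noise across triplicate slides; reference of the scale not given here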
[13] = small-molecule microarray binders of probe aCHRDL2, primary screen, biochemical, biotinylated probe, 635/667 nm fluorescence (AID 1100); conditions: higher = more signal
[14] = splicing luciferase reporter signal modulators, primary screen, spliceosome inhibition project, cell-based, HEK293, splice +/- reporter (AID 1101); conditions: luminescence, 24 h, higher = more signal, called active from +8 up or from −8 down;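 note: HEK293 cells carrying a splicing-competent luciferase reporter gene; test concentration not given here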
[15] = target: Fibroblast growth factor 10 (Homo sapiens) (UniProt O15520); assay: FGF10 binders on small-molecule microarrays, primary screen, biochemical, small-molecule microarray, 635 nm fluorescence (AID 1102); conditions: FGF10 binding, fluorescence 635 nm, higher = more signal
Sequence of Fibroblast growth factor 10 (Homo sapiens) (O15520 whole entry, looked up): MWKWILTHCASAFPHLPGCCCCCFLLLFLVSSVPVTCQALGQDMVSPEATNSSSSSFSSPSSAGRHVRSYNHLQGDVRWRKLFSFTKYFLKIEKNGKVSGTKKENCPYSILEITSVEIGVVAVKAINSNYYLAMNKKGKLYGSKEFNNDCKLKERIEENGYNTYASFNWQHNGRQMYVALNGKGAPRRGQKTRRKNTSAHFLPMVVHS

[16] = tested on: glycogen synthase kinase-3 (GSK3A per assay name; protocol says GSK3B); assay: GSK3 binders on small-molecule microarrays, primary screen, biochemical, small-molecule microarray, 635 nm fluorescence, GSK3A (AID 1103); conditions: small-molecule microarray binding, fluorescence 635 nm; higher = more signal; note: the record names both GSK3A and GSK3B
[17] = target: Epidermal growth factor receptor (Homo sapiens) (UniProt P00533); assay: EGFR binders on small-molecule microarrays, primary screen, biochemical, small-molecule microarray, 635 nm fluorescence (AID 1104); conditions: EGFR binding, higher = more signal;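 note: score merges 667 nm emission intensity with spot signal to noise over triplicate slides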
Sequence of Epidermal growth factor receptor (Homo sapiens) (P00533 whole entry, looked up): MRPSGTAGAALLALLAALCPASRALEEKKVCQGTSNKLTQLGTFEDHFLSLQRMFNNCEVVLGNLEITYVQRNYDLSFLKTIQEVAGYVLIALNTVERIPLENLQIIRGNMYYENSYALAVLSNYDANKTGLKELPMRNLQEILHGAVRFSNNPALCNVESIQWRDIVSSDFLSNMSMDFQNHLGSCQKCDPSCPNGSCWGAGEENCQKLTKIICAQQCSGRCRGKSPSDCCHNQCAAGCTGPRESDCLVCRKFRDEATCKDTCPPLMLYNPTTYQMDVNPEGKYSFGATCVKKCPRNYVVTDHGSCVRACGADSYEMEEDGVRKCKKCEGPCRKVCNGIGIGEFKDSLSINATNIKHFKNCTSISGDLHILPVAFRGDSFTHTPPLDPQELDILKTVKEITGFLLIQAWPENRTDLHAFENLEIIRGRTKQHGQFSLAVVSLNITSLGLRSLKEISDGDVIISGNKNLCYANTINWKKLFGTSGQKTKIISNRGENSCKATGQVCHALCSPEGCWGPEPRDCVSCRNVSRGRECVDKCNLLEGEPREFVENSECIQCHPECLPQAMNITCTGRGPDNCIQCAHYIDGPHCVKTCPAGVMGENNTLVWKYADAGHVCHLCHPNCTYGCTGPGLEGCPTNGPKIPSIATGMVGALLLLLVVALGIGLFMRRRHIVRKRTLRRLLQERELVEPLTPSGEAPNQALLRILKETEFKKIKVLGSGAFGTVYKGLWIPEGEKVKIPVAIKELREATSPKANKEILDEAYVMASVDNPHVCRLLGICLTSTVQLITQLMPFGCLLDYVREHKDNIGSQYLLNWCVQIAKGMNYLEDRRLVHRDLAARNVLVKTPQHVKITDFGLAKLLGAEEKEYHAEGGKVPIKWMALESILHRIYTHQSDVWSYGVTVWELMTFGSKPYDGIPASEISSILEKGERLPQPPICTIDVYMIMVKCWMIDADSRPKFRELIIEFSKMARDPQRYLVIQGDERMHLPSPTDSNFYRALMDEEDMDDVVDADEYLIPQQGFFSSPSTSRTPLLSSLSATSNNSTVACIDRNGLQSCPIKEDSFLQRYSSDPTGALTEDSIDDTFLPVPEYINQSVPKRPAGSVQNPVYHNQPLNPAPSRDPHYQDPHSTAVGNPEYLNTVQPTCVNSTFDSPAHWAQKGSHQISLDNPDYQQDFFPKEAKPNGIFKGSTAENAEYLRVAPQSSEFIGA

[18] = target: Follistatin-related protein 3 (Homo sapiens) (UniProt O95633); assay: FSTL3 binders on small-molecule microarrays, primary screen, biochemical, small-molecule microarray, 635 nm fluorescence (AID 1105); conditions: FSTL3 binding, higher = more signal;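 note: score merges emission near 667 nm and signal to noise per printed spot across three slides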
Sequence of Follistatin-related protein 3 (Homo sapiens) (O95633 whole entry, looked up): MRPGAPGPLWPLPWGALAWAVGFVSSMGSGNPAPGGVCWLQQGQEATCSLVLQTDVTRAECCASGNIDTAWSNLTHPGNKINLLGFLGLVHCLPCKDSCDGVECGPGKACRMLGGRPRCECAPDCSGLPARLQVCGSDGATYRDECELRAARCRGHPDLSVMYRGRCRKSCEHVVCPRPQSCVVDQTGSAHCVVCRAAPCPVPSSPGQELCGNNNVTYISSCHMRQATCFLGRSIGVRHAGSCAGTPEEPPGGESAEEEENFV

[19] = target: Dickkopf-related protein 1 (Homo sapiens) (UniProt O94907); assay: DKK1 binders on small-molecule microarrays, primary screen, biochemical, small-molecule microarray, 635 nm fluorescence scan (AID 1106); conditions: DKK1 binding, higher = more signal;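 note: score merges emission near 667 nm with signal to noise over three replicate slides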
Sequence of Dickkopf-related protein 1 (Homo sapiens) (O94907 whole entry, looked up): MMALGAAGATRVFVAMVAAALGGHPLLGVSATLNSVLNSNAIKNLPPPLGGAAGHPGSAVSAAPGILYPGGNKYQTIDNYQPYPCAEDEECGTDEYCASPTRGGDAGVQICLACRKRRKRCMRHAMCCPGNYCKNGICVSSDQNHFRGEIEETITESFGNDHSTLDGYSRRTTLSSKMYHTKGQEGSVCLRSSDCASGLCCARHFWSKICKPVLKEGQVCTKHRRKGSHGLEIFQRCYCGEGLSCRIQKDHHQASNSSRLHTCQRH

[20] = tested on: Inhibin beta A chain (activin A); assay: INHBA (activin A) binders on microarrays, primary screen, biochemical, small-molecule microarray, 635 nm fluorescence scan (AID 1107); conditions: small-molecule microarray binding, higher = more signal;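 note: mouse activin A protein probed at 4.33 µg/mL on printed slides; score merges bound-protein fluorescence near 667 nm with spot signal-to-noise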

SMILES	composite z-score [1]	z-score [2]	z-score [3]	z-score [4]	composite z-score [5]	z-score [6]	composite z-score [7]	composite z-score [8]	composite z-score [9]	composite z-score [10]	composite z-score [11]	composite z-score [12]	composite z-score [13]	z-score [14]	composite z-score [15]	composite z-score [16]	composite z-score [17]	composite z-score [18]	composite z-score [19]	composite z-score [20]
CC[C@@H]1C=C(C(=O)O)[C@H](c2ccc(C)cc2)N1S(=O)(=O)c1ccc(C)cc1	0.805	-1.23 (inactive)	0.992 (inactive)	-0.564 (inactive)	2.9	-0.552 (inactive)	-0.0654	0.634	0.939	-0.0557	0.66	0.0882	0.335	0.243 (inactive)	0.227	0.745	-0.0708	0.534	-0.357	0.236
COc1ccc(C(O)C2C=CC3C(=O)N(C)C(=O)C3N2NC(=O)OC(C)(C)C)c2ccccc12 (stereo not given)	1.57	-0.842 (inactive)	1.64 (inactive)	0.577 (inactive)	3.12	-0.618 (inactive)	0.284	-0.149	1.08	0.0185	1.47	0.578	1.01	1.41 (inactive)	1.16	1.27	0.138	1.32	-0.557	0.441
C=CCC(OC(C)=O)[C@@H]1[C@@H](N(Cc2ccc(-c3ccccc3)cc2)C(=O)Cc2ccc(F)cc2)c2cc(OCCCO)ccc2N1C(=O)c1ccc2ccccc2c1 (stereo not given in full)	0.688	0.245 (inactive)	0.135 (inactive)	0.14 (inactive)	0.437	0.0919 (inactive)	0.0002	0.289	0.147	-0.109	-0.352	-0.0183	0.345	-0.519 (inactive)	0.0036	0.0557	0.0144	0.268	-0.4	1.18
